Assay outcomes (PubChem BioAssay)
An excerpt weighted towards active compounds, which were near 6.1% of everything screened.
D1 antag: Antagonist of Human D 1 Dopamine Receptor: qHTS | D(1A) dopamine receptor (Homo sapiens), P21728 | HEK293 TREx D1 cells, calcium flux, dopamine EC80; hits give low values | activity change, negative = inhibition, % at 10 µM | hit rate 3.2% among 360,000 | AID 504652, 2011; in the data active = activity change below about -30%; also: % is scaled to controls: 0 for no effect and ±100 for the full control effect
Target sequence (P21728 whole entry, looked up): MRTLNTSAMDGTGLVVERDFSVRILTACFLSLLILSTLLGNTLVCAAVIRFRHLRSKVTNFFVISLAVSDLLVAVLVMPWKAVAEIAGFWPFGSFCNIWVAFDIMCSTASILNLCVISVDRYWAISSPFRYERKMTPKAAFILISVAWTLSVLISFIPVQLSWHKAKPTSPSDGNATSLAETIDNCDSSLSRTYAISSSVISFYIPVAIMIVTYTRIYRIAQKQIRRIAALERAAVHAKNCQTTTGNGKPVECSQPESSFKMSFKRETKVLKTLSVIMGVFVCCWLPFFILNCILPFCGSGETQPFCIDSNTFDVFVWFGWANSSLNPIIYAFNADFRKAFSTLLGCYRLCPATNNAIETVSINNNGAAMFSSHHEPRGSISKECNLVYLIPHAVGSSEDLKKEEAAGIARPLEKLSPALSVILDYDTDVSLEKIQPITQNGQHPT
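Antagonism measured as reduced calcium response to an EC80 dopamine addition following 180 s compound pre-read; cells were inducible HEK293 Trex D1 plated overnight at 30 C, read kinetically at 1 cycle/sec.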
DRD3 antagonist: qHTS of D3 Dopamine Receptor Antagonist: qHTS; D(3) dopamine receptor (Homo sapiens), P35462; D3R cells, DiscoveRx beta-arrestin luminescence, antagonist mode; hits give low values; max response, negative = inhibition, %; hit rate 2.5% among 360,000; in the data active = max response below about -50%; inconclusive = no clear call, values can overlap the other calls; also: % is scaled to controls: 0 for no effect and ±100 for the full control effect
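Cells expressing the human receptor were seeded at 1500 cells/well, incubated overnight at 37 degrees C in 5% CO2, then exposed to library compounds with dopamine controls for 90 minutes at 37 degrees C before luminescent detection.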
DRD3 agonist: qHTS of D3 Dopamine Receptor Agonist: qHTS. D(3) dopamine receptor (Homo sapiens), P35462. D3R DiscoveRx beta-arrestin cells, luminescence, 90 min. max activation, %. hit rate 0.58% among 410,000; in the data active = max activation above about 30%; also: 0% is about no effect
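Cells at 1500/well, incubated overnight, then treated with pinned compounds (dopamine as control) for 90 min at 37 degrees C. DiscoveRx reagent added for 30 - 60 minutes at room temperature; luminescence read.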
D1 ag: Allosteric Agonists of the Human D1 Dopamine Receptor: qHTS | D(1A) dopamine receptor (Homo sapiens), P21728 | HEK293 T-REx D1 cells, calcium flux, agonist mode | activation, % at 2 µM | hit rate 1% among 360,000; in the data active = activation above about 30%; also: 0% is about no effect
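Tetracycline-induced HEK293 TREx D1 cells, force-coupled to calcium signalling, were dye-loaded with a no-wash calcium kit. Compound was pin-added after a 10 s baseline. Fluorescence was read kinetically at 1 cycle/s for 180 s, with calcium rises flagged as agonism.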
D1 potentiator: Potentiators of Human D1 Dopamine Receptor: qHTS; D(1A) dopamine receptor (Homo sapiens), P21728; HEK293 TREx D1 cells, calcium flux, dopamine EC20 potentiation; potentiation, % at 10 µM; hit rate 0.036% among 360,000; AID 504651, 2011; in the data active = potentiation above about 30%; also: 0% is about no effect
The depositor's hits bear a star; ? = inconclusive; / = no result shown; ! = not confirmed by another sample.

SMILES | D1 antag | DRD3 antagonist | DRD3 agonist | D1 ag | D1 potentiator
Cc1ccc2c(=O)cc(C(=O)Nc3c(C(=O)Nc4cccc(Cl)c4)oc4ccccc34)oc2c1 | -46* | / | 3 | -2 | 3
CN1CCc2c(sc3c2C(=O)NC(c2ccc(-c4ccc(Cl)cc4)o2)N3)C1 (configuration not stated) | 9 | -81* | -25 | 8 | -3
O=C(NCCCN1CCN(c2ccccc2F)CC1)c1nnc(Cc2ccc(Cl)cc2Cl)o1 | -55* | / | 11 | 21 | -4
O=C(CCCC(=O)NN=Cc1ccccc1Cl)NN=Cc1ccccc1Cl | / | 0 | -12 | / | /
Fc1cccc(Cc2c(-c3ccccc3)nc3c(Cl)cc(C(F)(F)F)cn23)c1 | / | -22 | 62* | / | /
Cc1nc(N)c(Cc2ccccc2F)c(N)n1 | -35* | 8 | 4 | 4 | -1
COc1cc(CN2CCC(Cc3ccccc3)CC2)cc(OC)c1OC | -9 | ? | -19 | 6 | 0
COc1ccc(C)cc1Nc1n[n+](-c2ccccc2)c(-c2ccc(NC(C)=O)cc2)s1 | -31* | -4 | 21 | 1 | -7
O=Cc1c(NCc2ccccc2Cl)c2ccccc2[nH]c1=O | -33* | 6 | -8 | 3 | -1
COc1ccc(NC(=O)CCCN2C(=O)COc3ccc(C)cc32)cc1OC | -46* | / | 0 | 7 | -5
CCOc1cccc2sc(N(CCCN(C)C)C(=O)Cc3ccccc3)nc12 | -1 | 4 | -11 | 37* | 1
Cc1ccc(-c2nc3cc(NC(=O)C(C)C)ccc3o2)cc1 | 16 | 14 | -3 | -2 | 8
CC(NC(=O)c1cccc(S(=O)(=O)N2CCN(C)CC2)c1)c1ccc(Cl)cc1Cl (configuration not stated) | -45* | 21 | 4 | 16 | -5
CCN1CCN(c2ncc(C(=O)Nc3c(F)cc(F)cc3Br)c3ccccc23)CC1 | 4 | -62* | 2 | 16 | -8
CN1CCc2c(sc(NC(=O)c3cc(Cl)sc3Cl)c2C(N)=O)C1 | -32* | -2 | 1 | -1 | 7
Cc1ccc(C(=O)CN2CCN(c3ccccn3)CC2)c(C)c1 | -9 | 11 | 48* | 5 | 0
Cc1ccc(S(=O)(=O)N(CCc2ccccc2)CC(=O)Nc2cc(C)ccc2C)cc1 | -2 | / | -31 | 11 | -1
CCOc1cc(CNC(=O)CN2CCSc3ccccc32)cc(OCC)c1OCC | 2 | / | 1 | 2 | -2
O=c1[nH]c(Nc2ccccc2)cc2ccccc12 | 34 | 24 | -6 | 38* | -1
C/C(=N\NC(=O)c1ccc(Cl)cc1)c1ccccn1 | -15 | -106* | -35 | 3 | -2
O=C(c1ccc(-c2ccccc2)cc1)C1CCCN(Cc2ccncc2)C1 (configuration not stated) | 32 | -8 | -9 | 2 | 5
Cc1cc(C)n2ncc(C(=O)Nc3ccc(Cl)c(Cl)c3)c2n1 | -5 | 2 | -2 | -1 | 3
Cc1c(C(=O)NCC2COc3ccccc3O2)oc2ccc(S(=O)(=O)N3CCOCC3)cc12 (configuration not stated) | 1 | -23 | 6 | 7 | -2
Cc1ccsc1CCNC(=O)C1CCC(=O)N(CCc2cccc(F)c2)C1 (configuration not stated) | -37* | -5 | 1 | 3 | -3
COc1ccccc1NC(=O)C1=C(C)Nc2c(C(=O)Nc3cccc(C)c3)cnn2C1c1ccccc1Cl (configuration not stated) | 5 | / | 1 | 4 | 2
SMILES | D1 antag | DRD3 antagonist | DRD3 agonist | D1 ag | D1 potentiator
C=C[C@]1(C)C=C2C(=O)[C@@]3(O)OC(=O)[C@@]4(CCCC(C)(C)[C@H]34)[C@@]2(O)CC1 | / | -58* | -9 | / | /
Cc1cccc(OCCSc2nc3ccc(NC(=O)c4cccs4)cc3s2)c1 | 3 | / | -10 | 9 | -2
CCCSc1nnc2c(n1)OC(c1sccc1C)Nc1ccccc1-2 (configuration not stated) | -1 | / | 5 | -1 | 0
COc1ccc(F)cc1C(=O)C1CCCN(Cc2cccn2-c2cccnc2)C1 (configuration not stated) | -8 | -96* | -21 | 0 | -3
CSc1ccc(CN2CCC(C)(Oc3ccc(C(C)=O)cc3)C2)cc1 (configuration not stated) | / | -69* | -9 | / | /
O=[N+]([O-])c1cc(/C=N\Nc2nc(-c3ccccc3)cs2)ccc1O | 7 | -9 | 2 | 2 | -8
NC(=O)c1oc2ccccc2c1NC(=O)c1nc2ccccc2s1 | 9 | -8 | 9 | 3 | 4
O=C(Nc1ccc2c(c1)C(=O)NC2=O)c1ccc(Cl)s1 | 7 | 0 | -7 | 1 | -4
CC(NC(=O)CN1CCN(c2ccc(Cl)cc2)CC1)c1ccccc1 (configuration not stated) | -13 | -1 | 9 | 4 | -12
Cc1cccc(NC(=O)Cn2cnc3sc(C)c(S(=O)(=O)N4CCC(C)CC4)c3c2=O)n1 | 35 | 49 | 35* | 1 | 0
O=[N+]([O-])/C(=C\Nc1ccccc1)S(=O)(=O)c1ccccc1 | -88* | -9 | 3 | 2 | -6
Cc1cccc(C(=O)CC(=O)c2cc(Cl)ccc2O)c1 | -2 | -79* | 0 | 1 | 3
Cc1ccc(/C=c2\sc3n(c2=O)CN(c2ccc(Br)cc2)CN=3)o1 | -39* | -13 | -1 | 0 | -11
Cc1ccc(-c2noc(CCCC(=O)Nc3cccnc3)n2)cc1 | -34* | 3 | 1 | 20 | -3
CCOc1ccc(OCc2ccc(C(=O)OCc3ccccn3)o2)cc1 | -23 | 15 | 5 | 32* | -10
Cc1c(Cl)cccc1NC(=O)CCS(=O)(=O)c1ccc2c(c1)CC(C)N2C(=O)C1CC1 (configuration not stated) | -17 | / | 1 | 7 | -2
CCc1ccc(NCc2cc3cc4c(cc3n(CC(=O)Nc3ccc(Cl)cc3)c2=O)OCO4)cc1 | -2 | / | -10 | 176* | 4
CCOC(=O)N1C(=O)[C@](c2ccc(Cl)cc2)(C(C)C)N1C(=O)OCC | 8 | -12 | -40 | 5 | -1
CCN(CC)CCNc1ccc(CO)c2sc3ccccc3c(=O)c12 | 27 | -63* | -48 | 2 | 1
Cc1ccc(N2C(=O)N(CC(=O)N(C)Cc3ccccc3)C(=O)C2C)cc1 (configuration not stated) | -55* | -7 | 18 | 39* | -1
CCOc1ccc(S(=O)(=O)N2CCN(C)CC2)c(C)c1C | -50* | -12 | -2 | 2 | -4
Cc1cccc(C2C=C(c3ccc(C)c(C)c3)Nc3nnnn32)c1 (configuration not stated) | 1 | / | -16 | 2 | -4
